This is a sample that favours compounds with a hit; in the whole collection about 6.1% have one here.
D1 PAM – potentiators of human D1 dopamine receptor; P21728; HEK293 TREx D1 cells, calcium flux, dopamine EC20 potentiation; potentiation, % at 10 µM; 0.036% of 360,000 active; AID 504651; in the data active = potentiation above about 30%; note: 0% is about no effect
D1 agonist – activates the human D1 dopamine receptor | HEK293 T-REx D1 cells, calcium flux, agonist mode | AID 504660 | 1% of 360,000 active | activation, % at 2 µM | P21728; in the data active = activation above about 30%; note: 0% is about no effect
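Inducible HEK293 T-REx D1 cells, force-coupled to calcium signalling, were plated at 4000 cells/well with tetracycline and held overnight at 30 C. After no-wash calcium dye loading, compound-evoked calcium rise over 180 s flagged agonists.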
D3 antag – blocks the human D3 dopamine receptor; D3R cells, DiscoveRx beta-arrestin luminescence, antagonist mode; stronger effect = lower value; max response, negative = inhibition, %; 2.5% of 360,000 active; AID 652054; in the data active = max response below about -50%; inconclusive = no clear call, values can overlap the other calls; note: % is set by controls: 0 for no effect and ±100 for the full control effect
Target sequence (P35462 whole entry, looked up): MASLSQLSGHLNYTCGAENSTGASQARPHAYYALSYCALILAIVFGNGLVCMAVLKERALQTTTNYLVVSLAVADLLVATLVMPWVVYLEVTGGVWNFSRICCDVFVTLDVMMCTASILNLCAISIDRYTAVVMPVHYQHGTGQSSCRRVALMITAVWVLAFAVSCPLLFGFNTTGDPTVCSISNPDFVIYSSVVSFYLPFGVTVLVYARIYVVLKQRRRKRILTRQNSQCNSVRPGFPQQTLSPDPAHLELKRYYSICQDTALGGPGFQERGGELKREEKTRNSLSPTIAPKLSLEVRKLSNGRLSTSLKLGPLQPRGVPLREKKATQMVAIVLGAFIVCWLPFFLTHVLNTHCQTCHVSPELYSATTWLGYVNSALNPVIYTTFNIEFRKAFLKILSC
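Cells expressing the human receptor were seeded at 1500 cells/well, incubated overnight at 37 degrees C in 5% CO2, then exposed to library compounds with dopamine controls for 90 minutes at 37 degrees C before luminescent detection.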
D1 antag – antagonists of human D1 dopamine receptor; HEK293 TREx D1 cells, calcium flux, dopamine EC80; stronger effect = lower value; 3.2% of 360,000 active; activity change, negative = inhibition, % at 10 µM; P21728; AID 504652; in the data active = activity change below about -30%; note: % is set by controls: 0 for no effect and ±100 for the full control effect
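Inducible Hek293 Trex D1 cells (tetracycline, overnight, 30 C). Calcium dye 30–90 min RT. Antagonist mode: EC80 dopamine added after 180 s compound read.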
D3 ag – agonists of human D3 dopamine receptor; D3R DiscoveRx beta-arrestin cells, luminescence, 90 min; max activation, %; 0.58% of 410,000 active; in the data active = max activation above about 30%; note: 0% is about no effect
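Agonist mode: compounds and dopamine controls were applied to plated cells for 90 min at 37 degrees C after an overnight attachment at 1500 cells/well. Luminescent read-out followed 30 - 60 minutes at room temperature with DiscoveRx detection reagent.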
Starred values were filed as active, the others as inactive; ? = inconclusive; · = no result given; ! = not active in a repeat.

SMILES	D1 PAM	D1 agonist	D3 antag	D1 antag	D3 ag
CCN(CC)c1ccc(N=Cc2c(O)n(Cc3ccccc3)c(=O)[nH]c2=O)cc1	-3.9	36.6*!	-12.5	-4.5	0.5
Cc1cccc(Cn2cccc(C(=O)Nc3nc4ccccc4s3)c2=O)c1	-1.5	1.0	·	·	-19.0
CNc1cc(Cl)c2nonc2c1[N+](=O)[O-]	-4.8	-1.6	-108.6*	-10.1	-18.9
CCN(CC)P(=O)(c1nccn1C)N(CC)CC	-7.7	3.2	16.3	-37.1*	1.9
O=C1C[C@@H]2OCC=C3CN4CC[C@]56c7ccccc7N1[C@H]5[C@H]2[C@H]3C[C@H]46	·	·	·	·	-12.1
CCCCOC(=O)C1=C(N)OC2=C(C(=O)CCC2)[C@]12C(=O)N(C)c1ccccc12	-2.9	0.3	-53.7*	-12.9	8.1
CCCCCCOc1ccc(CN2CCN(CC)CC2)cc1	-2.9	21.3	?	-4.2	-20.5
Cc1ccc(N2C(=O)NC(=O)/C(=C\c3cc(C)n(-c4cc(C(=O)O)cc(C(=O)O)c4)c3C)C2=O)cc1	3.2	1.3	-53.5*	-1.5	-4.4
O=C(COc1ccccc1)N1CCN(CC2CC=CCC2)CC1 (stereo not drawn)	·	3.0	-56.6*	-2.0	-14.0
CCOC(=O)c1cccc(C2=C(CNC(C)=O)[C@H]3CC[C@@H](C2)N3Cc2ccccc2)c1	·	·	-9.3	·	-7.3
Cc1cc(NC(=O)c2cccn(Cc3cccc([N+](=O)[O-])c3)c2=O)no1	-0.3	1.4	·	·	0.0
Cc1ccsc1C(=O)C1CCCN(Cc2ccn[nH]2)C1 (stereo not drawn)	-1.7	1.6	-62.2*	-2.6	-22.3
CC(=O)c1cccc(OCC(O)CN2CC=C(c3ccccc3)CC2)c1 (stereo not drawn)	-3.0	0.2	8.6	8.9	72.9*
CCCCCc1nc2ccccc2c(=O)n1-c1ccc(Cl)cc1[N+](=O)[O-]	1.2	-0.5	18.8	-44.4*	28.5
CC(=O)O[C@H]1C[C@@H]2CC[C@@H]3[C@H](CC[C@]4(C)C(=O)CC[C@@H]34)[C@@]2(C)C[C@@H]1OC(C)=O	-6.5	3.2	-2.7	-41.0*	-7.7
CCN(CC)CCN1C(=O)CN=C(c2ccccc2F)c2cc(Cl)ccc21	·	·	·	·	-9.2
CC1CCCCN1C(=O)c1ccc(N2CC3CC(C2)c2cccc(=O)n2C3)c([N+](=O)[O-])c1 (stereo not drawn)	0.7	0.8	?	2.1	-2.5
COC(=O)C1=C(c2cc3ccccc3o2)C[C@@H]2CC[C@H]1N2C(=O)NCc1ccccc1	·	·	-50.0*	·	5.9
Cc1cccc(-c2nc(CN3C(=O)CN=C(c4ccccc4)c4ccccc43)c(C)o2)c1	-1.4	2.1	·	0.0	8.3
COc1cccc(C2(O)CCN(Cc3ccncc3)CC2)c1	2.1	2.8	-62.1*	-1.0	-14.1
O=C(c1ccccc1)c1cn(CC(=O)N2CCCc3ccccc32)c2ccccc12	-0.8	8.7	19.3	12.3	-1.4
CCOC(=O)C1=C(N)Oc2c(c(=O)oc3ccccc23)C12C(=O)N(C)c1ccccc12 (stereo not drawn)	-0.1	2.3	0.4	-66.7*	-8.8
Cc1cc(C)cc(N2C(=O)/C(=C\c3ccc(N4CCN(C)CC4)o3)C(=O)NC2=S)c1	-3.5	43.7*	-9.1	-3.5	-6.3
CC1CN=C(Nc2ccc(F)c(Cl)c2)S1 (stereo not drawn)	-3.4	14.9	?	-32.8*	-6.9
CC(=O)[C@@]1(O)CC[C@H]2[C@@H]3CCC4=CC(=O)CC[C@]4(C)C3(F)[C@@H](O)C[C@@]21C (stereo partly drawn)	·	·	·	·	4.0
SMILES	D1 PAM	D1 agonist	D3 antag	D1 antag	D3 ag
CCOC(=O)c1cc2ccccc2n1C1CCN(Cc2ccccc2)CC1	·	·	-115.7*	·	-14.8
OCCN(CCO)CCO	·	·	·	·	6.3
COc1ccc(C=C2C(=O)N(C)C(=O)N(C)C2=O)cc1COc1ccc(NC(C)=O)cc1	-8.3	4.0	-13.6	-21.2	-4.0
Oc1ccc2c3c1O[C@H]1[C@@H](O)C=C[C@H]4[C@H](C2)NCC[C@@]341	·	·	·	·	9.5
Clc1ccccc1CNC1CN2CCC1CC2 (stereo not drawn)	-8.6	8.4	4.1	-13.4	4.2
Cc1cccc2nc(-c3ccccc3)c(-c3ccc(CN4CCC(n5c(=O)[nH]c6ccccc65)CC4)cc3)nc12	·	·	?	·	-17.4
Cc1ccc(OCC(=O)Nc2ccc(Cl)cc2C(=O)c2ccccc2)c(Br)c1	-1.6	1.0	·	-11.3	2.3
